Inconclusive results are not listed. Calls of active or inactive are those of the source. Calls come from the whole dose curve; as a rule, active = well fitted cell-killing curve with a large enough effect; inconclusive = small, poorly fitted or top-dose-only effect, or effect the other way; inactive = flat fitted curve, though single readings scatter.
Legend:
Assay in all cases: Primary qHTS to identify gynecologic anti-cancer compounds using libraries of approved drugs and bioactive compounds (AID 1345084); note: nearly all actives have a fitted effect of over 55% in size
Hek293T = settings: Gynecologic cancer cell panel viability, ATPlite luminescence, 48 h, control line for the selectivity index; series mostly up to 57.5 µM
In short: (§1)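 ATP-based viability (ATPlite), 1,000 cells/well, 16 h pre-incubation, 48 h compound at 37 C, 5% CO2, 15 min RT before read.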

JEG-3 = settings: Gynecologic cancer cell panel viability, ATPlite luminescence, 48 h; series mostly up to 57.5 µM
In short: as §1

OV90 = settings: Gynecologic cancer cell panel viability, ATPlite luminescence, 48 h; series mostly up to 57.5 µM
In short: as §1

PA-1 = settings: Gynecologic cancer cell panel viability, ATPlite luminescence, 48 h; series mostly up to 57.5 µM
In short: as §1

SKOV3 = settings: Gynecologic cancer cell panel viability, ATPlite luminescence, 48 h; series mostly up to 57.5 µM
In short: as §1

Tov-21-G = settings: Gynecologic cancer cell panel viability, ATPlite luminescence, 48 h; series mostly up to 57.5 µM
In short: as §1

Tov112D = settings: Gynecologic cancer cell panel viability, ATPlite luminescence, 48 h; series mostly up to 57.5 µM
In short: as §1
% is set by controls: 0 for no effect and ±100 for the full control effect.

OC1(c2ccc(Cl)cc2)c2ccccc2C2=NCCN21 (stereo unspecified)
inactive: Potency (Hek293T) | Potency (JEG-3) | Potency (OV90) | Potency (PA-1) | Potency (SKOV3) | Potency (Tov-21-G) | Potency (Tov112D)

COc1c(C(C)C)cc2c(c1O)[C@@]1(C(=O)O)CCCC(C)(C)C1CC2 (stereo partly specified)
inactive: Potency (Hek293T) | Potency (JEG-3) | Potency (OV90) | Potency (PA-1) | Potency (SKOV3) | Potency (Tov-21-G) | Potency (Tov112D)

C[C@@]12C[C@@H](c3ccoc3)OC(=O)C1CC[C@]1(C)[C@H]2[C@H]2C=C[C@]1(O)C(=O)O2 (stereo partly specified)
inactive: Potency (Hek293T) | Potency (JEG-3) | Potency (OV90) | Potency (PA-1) | Potency (SKOV3) | Potency (Tov-21-G) | Potency (Tov112D)

Oc1ccc2c3c1O[C@H]1[C@H](N(CCCl)CCCl)CC[C@@]4(O)[C@@H](C2)N(CC2CC2)CC[C@]314
inactive: activity change, negative = cytotoxicity (Hek293T) 0.845% [at 11.6 µM] | activity change, negative = cytotoxicity (JEG-3) -5.35% [at 11.6 µM] | activity change, negative = cytotoxicity (OV90) 0.162% [at 11.6 µM] | activity change, negative = cytotoxicity (PA-1) 6.51% [at 11.6 µM] | activity change, negative = cytotoxicity (SKOV3) 9.08% [at 11.6 µM] | activity change, negative = cytotoxicity (Tov-21-G) 6.96% [at 11.6 µM] | activity change, negative = cytotoxicity (Tov112D) 3.75% [at 11.6 µM]

CCC(C)(C#N)O[C@@H]1O[C@H](CO)[C@@H](O)[C@H](O)[C@H]1O (stereo partly specified)
inactive: Potency (Hek293T) | Potency (JEG-3) | Potency (OV90) | Potency (PA-1) | Potency (SKOV3) | Potency (Tov-21-G) | Potency (Tov112D)

CC(=O)OC1CC(O)C2(C)C(CC(OC(C)=O)C3(C)C2CCC2(C)C(c4ccoc4)C(=O)C4OC423)C1(C)C (stereo unspecified)
inactive: Potency (Hek293T) | Potency (JEG-3) | Potency (OV90) | Potency (PA-1) | Potency (SKOV3) | Potency (Tov-21-G) | Potency (Tov112D)

C[C@@]1(C(=O)O)CC[C@]2(C)CC[C@]3(C)C4=CC(=O)c5cc(O)c(O)cc5[C@]4(C)CC[C@@]3(C)[C@@H]2C1
inactive: Potency (Hek293T) | Potency (JEG-3) | Potency (OV90) | Potency (PA-1) | Potency (SKOV3) | Potency (Tov-21-G) | Potency (Tov112D)

O=C(N1CCOCC1)N1CCN(c2ccc(Cl)cc2)CC1
inactive: Potency (Hek293T) | Potency (JEG-3) | Potency (OV90) | Potency (PA-1) | Potency (SKOV3) | Potency (Tov-21-G) | Potency (Tov112D)

CCCN1CCO[C@H]2c3cc(O)ccc3OC[C@@H]21
inactive: Potency (Hek293T) | Potency (JEG-3) | Potency (OV90) | Potency (PA-1) | Potency (SKOV3) | Potency (Tov-21-G) | Potency (Tov112D)

OCCCCC#Cc1cncc(OC[C@@H]2CCN2)c1
inactive: Potency (Hek293T) | Potency (JEG-3) | Potency (OV90) | Potency (PA-1) | Potency (SKOV3) | Potency (Tov-21-G) | Potency (Tov112D)

COC(=O)[C@@]12C(=O)C(C)C(=O)[C@]1(C)C(C)=C[C@H]1[C@]3(C=O)CC[C@H](OC(C)=O)C(C)(C)[C@H]3CC[C@@]12C (stereo partly specified)
inactive: Potency (Hek293T) | Potency (JEG-3) | Potency (OV90) | Potency (PA-1) | Potency (SKOV3) | Potency (Tov-21-G) | Potency (Tov112D)

Clc1ccc(OCC2=NCCN2)cc1Cl
inactive: Potency (Hek293T) | Potency (JEG-3) | Potency (OV90) | Potency (PA-1) | Potency (SKOV3) | Potency (Tov-21-G) | Potency (Tov112D)

COC(=O)N1CCN(C(=O)Cc2ccc(Cl)c(Cl)c2)[C@@H](CN2CCCC2)C1
inactive: Potency (Hek293T) | Potency (JEG-3) | Potency (OV90) | Potency (PA-1) | Potency (SKOV3) | Potency (Tov-21-G) | Potency (Tov112D)

CC1=C2C(=O)C3[C@@H](CC=C4C[C@@H](O)CC[C@@]43C)[C@@H]2CC[C@]12O[C@@H]1C[C@H](C)CN[C@H]1[C@H]2C (stereo partly specified)
inactive: Potency (Hek293T) | Potency (JEG-3) | Potency (OV90) | Potency (PA-1) | Potency (SKOV3) | Potency (Tov-21-G) | Potency (Tov112D)

CN1[C@@H]2CC[C@H]1CC(OC(=O)C1C=Nc3ccccc31)C2 (stereo partly specified)
inactive: Potency (Hek293T) | Potency (JEG-3) | Potency (OV90) | Potency (PA-1) | Potency (SKOV3) | Potency (Tov-21-G) | Potency (Tov112D)

CC(C)(C)c1cc(C(C)(C)C)c2c(c1)C(O)(C(F)(F)F)C(=O)O2 (stereo unspecified)
inactive: Potency (Hek293T) | Potency (JEG-3) | Potency (OV90) | Potency (PA-1) | Potency (SKOV3) | Potency (Tov-21-G) | Potency (Tov112D)

CC(=O)OC12C(O)C(C)C3(O)C4C=C(C)C(=O)C4CC(CO)=CC3C1C2(C)C (stereo unspecified)
inactive: Potency (Hek293T) | Potency (JEG-3) | Potency (OV90) | Potency (PA-1) | Potency (SKOV3) | Potency (Tov-21-G) | Potency (Tov112D)

CC(C)[C@@H](CN1CC[C@@](C)(c2cccc(O)c2)[C@@H](C)C1)NC(=O)[C@H]1Cc2ccc(O)cc2CN1
inactive: Potency (Hek293T) | Potency (JEG-3) | Potency (OV90) | Potency (PA-1) | Potency (Tov-21-G) | Potency (Tov112D)

CC[C@H]1CN2CC[C@H]1C[C@H]2[C@H](O)c1ccnc2ccc(OC)cc12
inactive: Potency (Hek293T) | Potency (JEG-3) | Potency (PA-1) | Potency (SKOV3) | Potency (Tov-21-G) | Potency (Tov112D)

From PubChem BioAssay (NCATS)
